Compounds with a hit are over-represented: about 4% of the library has one in this group of screens.
BoNT-A LC inh2: blocks Botulinum neurotoxin A light chain protease. multiplex microsphere protease substrate cleavage, flow cytometry. inhibition, % at 10 µM. 360,000 tested, 0.17% active. AID 588499; further: plate controls were buffer without enzyme for full effect and enzyme alone for no effect
Bead autofluor: counter-screen for toxin protease inhibitors: compound fluorescence | compound autofluorescence counterscreen, microsphere flow cytometry; stronger effect = higher value | fluorescence intensity (test concentration not listed) | 360,000 tested, 3.1% active | AID 624483; in the data active means fluorescence intensity above about 16000; inconclusive means no clear call, values can overlap the other calls
VHR inh abs: DUSP3 (human) phosphatase inhibition; P51452; recombinant VHR phosphatase, pNPP absorbance; inhibition, % at 13.3 µM; 290,000 tested, 0.52% active; in the data active means inhibition above about 50%
MazF activator: activators of E. coli MazEF toxin-antitoxin RNase. FAM/BHQ RNA-DNA oligo cleavage fluorescence, 5 h. activation, % at 20 µM. 350,000 tested, 0.32% active; in the data active means activation above about 50%
Anthrax LF prot: inhibitors of Bacillus anthracis lethal factor protease. multiplex microsphere protease cleavage assay, LF. P15917. inhibition, % at 10 µM. 360,000 tested, 0.12% active; further: plate controls were buffer without enzyme for full effect and enzyme alone for no effect
Target sequence (P15917 whole entry, looked up): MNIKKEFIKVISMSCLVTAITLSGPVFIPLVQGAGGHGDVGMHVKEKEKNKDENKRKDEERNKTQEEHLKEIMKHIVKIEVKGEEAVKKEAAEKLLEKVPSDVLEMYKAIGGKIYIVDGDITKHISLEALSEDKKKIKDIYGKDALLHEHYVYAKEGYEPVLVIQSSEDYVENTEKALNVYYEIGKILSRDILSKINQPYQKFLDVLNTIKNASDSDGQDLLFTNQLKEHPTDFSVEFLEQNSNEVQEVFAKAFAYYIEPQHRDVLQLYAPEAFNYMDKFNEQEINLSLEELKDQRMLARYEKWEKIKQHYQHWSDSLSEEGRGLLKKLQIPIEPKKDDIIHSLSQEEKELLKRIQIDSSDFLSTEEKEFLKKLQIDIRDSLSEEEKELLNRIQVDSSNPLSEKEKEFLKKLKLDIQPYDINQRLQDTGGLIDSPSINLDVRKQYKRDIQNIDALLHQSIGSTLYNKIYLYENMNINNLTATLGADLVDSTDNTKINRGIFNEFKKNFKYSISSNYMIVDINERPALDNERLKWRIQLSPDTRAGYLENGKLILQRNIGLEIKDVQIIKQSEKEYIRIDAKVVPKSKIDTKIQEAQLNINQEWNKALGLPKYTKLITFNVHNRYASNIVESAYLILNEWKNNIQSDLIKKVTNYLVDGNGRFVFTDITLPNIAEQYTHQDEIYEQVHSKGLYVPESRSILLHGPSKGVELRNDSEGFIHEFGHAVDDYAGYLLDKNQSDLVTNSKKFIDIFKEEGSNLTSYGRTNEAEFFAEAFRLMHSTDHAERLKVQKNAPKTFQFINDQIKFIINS
BoNT F protease: inhibitors of Botulinum neurotoxin F light chain protease; inhibition, % at 10 µM; Multiplex microsphere protease cleavage assay, flow cytometry; 360,000 tested, 0.22% active; in the data active means inhibition above about 35%, passing the limit was not always enough; inconclusive means no clear call, values can overlap the other calls; further: plate controls were buffer without enzyme for full effect and enzyme alone for no effect
The depositor's hits bear a star; i = inactive; ? = inconclusive; · = no result given; + = active, no number. Unless noted, no stated cut-off is given here; in the data, active means inhibition above about 30%; inconclusive means no clear call, values can overlap the other calls; inactive means below that.

SMILES | BoNT-A LC inh2 | Bead autofluor | VHR inh abs | MazF activator | Anthrax LF prot | BoNT F protease
COc1ccc(CCn2c(=N)c(C(=O)NCc3ccco3)cc3c(=O)n4ccccc4nc32)cc1 | 2.0 | 22951* | 3.8 | 5.8 | 3.5 | 1.6
COCCNc1nc(NCc2ccccc2F)c2sccc2n1 | -0.2 | 3805 | · | · | -9.2 | -2.1
COc1cc(C)ccc1S(=O)(=O)NC1CC(C)(C)NC(C)(C)C1 | -0.4 | 3511 | 12.7 | 0.3 | -10.8 | 10.5
Cc1ccccc1-c1nc2sc(C)c(C)c2c(=O)o1 | 1.1 | 4063 | 38.1 | 11.8 | 17.5 | ?
Cn1c(=O)cc(OCCCC(=O)NCc2ccco2)c2ccccc21 | -1.8 | 17294* | -17.1 | 1.8 | -2.5 | -3.0
O=C(NCc1ccco1)c1nn(-c2ccccc2)c(=O)c2ccccc12 | 0.9 | 21403* | -19.3 | -6.5 | -1.3 | 0.0
CSCCC(NC(=O)c1cncc(Br)c1)C(=O)O (centres undefined) | 7.8 | 20225* | -10.5 | -7.7 | -6.4 | 7.1
Cn1c(=O)c2sccc2n2c(CCCC(=O)NCc3ccc(F)cc3)nnc12 | -1.5 | 6271 | 59.7* | 6.5 | -5.4 | -2.2
Cc1ccc(N2CCN(CC3CC=CCC3)CC2)cc1 (centres undefined) | 2.3 | 21210* | -5.0 | -10.2 | -2.2 | 2.7
CCc1ccc(N2C(=O)Cc3c2nc(N)c(C#N)c3N)cc1 | ? | 21928* | -6.4 | -69.3 | -0.2 | 5.2
CCN(CC)c1ccc(/C=C/C(=O)c2ccc(Br)cc2)cc1 | 61.7* | 30707* | 20.9 | i | 42.3* | 81.2*
COc1ccc(Cl)cc1N(CC(=O)Nc1ccccc1SC)S(C)(=O)=O | ? | 19767* | -4.7 | -1.2 | 1.5 | -0.3
CCOc1ccccc1-c1nc(-c2cc3ccc(C)cc3[nH]c2=O)no1 | 1.5 | 16326* | -1.0 | 5.7 | 0.5 | 4.6
CNC(=S)N/N=C(\C)c1ccc(C(C)(C)C)cc1 | 0.6 | 7473 | 59.9* | -0.5 | -2.2 | -0.7
CC(=O)c1ccc(Nc2nc3ccc(C)cc3n3cnnc23)cc1 | -0.1 | 3626 | · | 5.6 | 0.5 | 9.9
CCn1c(C2CC(=O)N(c3cc(C)cc(C)c3)C2)nc2ccccc21 (centres undefined) | -0.2 | 5815 | 22.8 | 18.1 | -5.1 | -0.9
CCN(CC)CCN1C(=O)c2oc3ccc(F)cc3c(=O)c2C1c1ccncc1 (centres undefined) | -0.9 | 5086 | 18.1 | 1.9 | -12.6 | -9.5
Cc1ccc(S(=O)(=O)N2CCN(C(=O)CCn3cncn3)CC2)cc1C | 2.7 | 3641 | -3.8 | -0.3 | 0.1 | -3.5
COc1ccc(OC)c(N/C(C)=C/C(=O)c2ccc(Br)cc2)c1 | -1.1 | 4241 | 2.1 | -5.3 | -4.7 | -6.7
N#Cc1c(-c2ccc(F)cc2)c2c([nH]c1=O)-c1ccccc1OC2 | 4.7 | 3840 | 6.2 | -1.2 | ? | 26.7
Cc1nn(-c2ccccc2)c(C)c1C(=O)OCC(=O)N1CCN(S(=O)(=O)c2ccccc2)CC1 | ? | 21834* | 25.8 | 2.5 | -3.3 | 1.1
COc1cc(C(CC(=O)Nc2ncccc2C)N2Cc3ccccc3C2=O)cc(OC)c1OC (centres undefined) | -2.6 | 3686 | 52.6* | 0.4 | 3.8 | -15.0
Cc1cc(C)n(C(=O)COc2ccc(Cl)cc2Cl)n1 | 3.6 | 5427 | 7.5 | -11.1 | 3.2 | 23.4
Cc1cc(C)nc(Sc2ncnc3c2oc2ccccc23)n1 | 2.4 | 21474* | 20.8 | 0.7 | 0.2 | 2.8
Nc1ncnc2c1ncn2[C@@H]1O[C@H](CNC(=O)OC[C@@H](N)Cc2ccccc2)[C@@H](O)[C@H]1O | 0.0 | 5853 | · | · | 2.8 | -5.6
SMILES | BoNT-A LC inh2 | Bead autofluor | VHR inh abs | MazF activator | Anthrax LF prot | BoNT F protease
COc1ccc(C(=O)COC(=O)CSCc2c(C)noc2C)cc1OC | 2.1 | 22438* | 2.8 | -2.3 | 1.8 | 1.3
CCOC(=O)CSc1nc2c(sc(=S)n2-c2ccc(OCC)cc2)c(=O)[nH]1 | 0.0 | 4224 | 14.1 | -2.7 | -4.7 | 2.9
COc1c(C)cc(Br)cc1C(=O)O | -0.4 | 22363* | -18.3 | -16.3 | -4.8 | -1.5
COc1cccc(C(=O)Nc2cc(C)on2)c1 | -0.6 | 3897 | · | 5.6 | -5.8 | -5.7
Cc1ccc(CN(C)C(=O)c2ccccc2Oc2ccccc2)o1 | 2.8 | 21202* | 25.6 | -4.0 | -1.8 | 4.8
CC(C)(C)Cc1nnc(NC(=O)c2ccc([N+](=O)[O-])cc2)s1 | 0.2 | 7387 | -8.5 | -6.2 | -1.1 | 1.0
CCN1CCN(CC(O)COc2ccc3c(C)cc(=O)oc3c2)CC1 (centres undefined) | -0.6 | 4817 | -2.4 | 0.2 | -0.8 | -8.5
O=C(CSc1ccc2nnc(-c3cccc(F)c3)n2n1)NCC1CCCO1 (centres undefined) | 2.5 | 22186* | 11.3 | 2.8 | -7.2 | 3.4
COc1cc(C(=O)NCC(=O)OCc2ccccc2Cl)cc(OC)c1OC | -0.2 | 4527 | 5.1 | 4.8 | 6.8 | -4.8
O=C(CCNC(=O)c1ccccc1Cl)NN1C(=O)NC2(CCCCC2)C1=O | -1.2 | 5424 | · | 0.1 | 1.2 | 5.5
CCN(CC)CCN(Cc1cc2cc3c(cc2[nH]c1=O)OCO3)C(=S)NCCCN(C)C | 0.1 | 3513 | 51.7* | 8.5 | -14.0 | -5.9
Cc1cc2cc(C(c3nnnn3CC3CCCO3)N3CCCc4ccccc43)c(=O)[nH]c2cc1C (centres undefined) | 0.8 | 24311* | 3.6 | 5.6 | 0.9 | -10.7
Cc1ccc(CNC(=O)c2ccc(S(=O)(=O)N3CCCCCC3)cc2)cc1 | 0.1 | 3339 | · | 1.9 | 2.8 | 0.9
CCOc1cc(C2C3=C(CCCC3=O)Nc3nc(C(=O)OC)nn32)ccc1OC (centres undefined) | 1.0 | 22585* | 32.7 | -0.4 | -1.0 | 1.0
COc1cccc(-c2csc(N3CCN(S(=O)(=O)c4ccc(F)cc4)CC3)n2)c1 | 1.9 | 21656* | 13.4 | -5.3 | -7.1 | 1.0
CCOC(=O)N1CCN(c2cc(N3CCN(CC)CC3)c(F)cc2[N+](=O)[O-])CC1C (centres undefined) | 3.2 | 18259* | 24.9 | -4.8 | -5.3 | 0.8
COCc1[nH]nc2c1C(c1ccc(OC)c(OC)c1)C(C#N)=C(N)O2 (centres undefined) | -0.6 | 3573 | 21.4 | 5.3 | -6.5 | -25.2
CCOP(=O)(OCC)c1nc(/C=C/c2ccccc2)oc1NCc1ccccc1 | 0.1 | 4335 | 11.3 | 0.7 | -6.5 | 6.3
NC(=O)c1ccccc1NS(=O)(=O)c1ccccc1 | 1.9 | 8559 | -8.0 | -3.0 | 2.7 | 1.1
CCOc1cc(NC(=S)NCCCN2CCOCC2)c(OCC)cc1NC(=O)CC(C)C | -1.2 | 22374* | 6.2 | -5.9 | -1.2 | -4.1
COc1ccc(OC)c(NC(=O)C2CCN(Cc3cnn(-c4ccccc4)c3-n3cccc3)CC2)c1 | -1.5 | 20746* | 31.5 | 6.4 | -4.0 | -3.8
CC(C)Oc1ccc(NC(=O)CCC(=O)O)cc1 | -1.4 | 16641* | 10.5 | 1.7 | -1.2 | -0.5

Compound activity deposited in PubChem by several laboratories.
